Source: PubChem BioAssay (NCI)
Compounds without any hit were thinned out: in the full panel of roughly 83,000, 20% have a hit.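 Assay: single dose, 48 h. Readout: percent growth (0 = no net growth; negative = cell death). Active: <10.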 A number with no mark means an inactive call. Calls of active or inactive are those of the source.

Key:
Assay in all cases: NCI-60 one-dose screen, 48 h (100 = growth as untreated, 0 = no growth, -100 = all killed)
Conditions in all cases: 10 µM unless noted
HCT-15 colon = system: HCT-15 colon
HT29 colon = system: HT29 colon
SNB-75 CNS = system: SNB-75 CNS
SNB-19 CNS = system: SNB-19 CNS
U251 CNS = system: U251 CNS
PC-3 prostate = system: PC-3 prostate
SK-MEL-5 melanoma = system: SK-MEL-5 melanoma
UACC-62 melanoma = system: UACC-62 melanoma
LOX IMVI melanoma = system: LOX IMVI melanoma
SK-MEL-28 melanoma = system: SK-MEL-28 melanoma

SMILES | growth (HCT-15 colon) | growth (HT29 colon) | growth (SNB-75 CNS) | growth (SNB-19 CNS) | growth (U251 CNS) | growth (PC-3 prostate) | growth (SK-MEL-5 melanoma) | growth (UACC-62 melanoma) | growth (LOX IMVI melanoma) | growth (SK-MEL-28 melanoma)
Cn1cc(-c2cc3ncnc(Nc4ccc(CC(=O)Nc5cc(C(C)(C)C)on5)cc4)c3s2)cn1 | 18.6% | 27.4% | 54% | 86.1% | 54.2% | 47% | 52.1% | 30% | 25.8% | 44%
COc1cc(C(=O)N2N=C(c3ccc(S(C)(=O)=O)cc3)CC2c2ccco2)cc(OC)c1OC (stereo not given) | 39.4% | 24.9% | 46.9% | 75.9% | 57.7% | 51% | 39.8% | 29.3% | 50.5% | 89.2%
CN1C(=O)CNC(=O)[C@H](NC(=O)c2nc3ccccc3cc2O)CSSC[C@H]1C(=O)NCCCc1nc2ccccc2cc1O | 93.3% | 17.7% | 151% | 100% | 69.1% | 44.7% | 35.2% | 18.9% | -52.4% (active) | 61.9%
c1cc2nc(-c3cn[nH]c3)c3c(c2cc1-c1cn[nH]c1)C1CCC3C1 (stereo not given) | 47.2% | 81.8% | -1.68% (active) | 78.9% | 72% | 62.3% | 60.2% | 59.6% | 69.1% | 73.7%
COc1ccc(OC)c(/C=C2\Oc3cc(OCCN4CCC(Cc5ccccc5)CC4)ccc3C2=O)c1 | 24.3% | 21.4% | 72.6% | 98.8% | 81.2% | 78% | 75.2% | 92.8% | 56.1% | 89.5%
COc1ccc(C(=O)COC(=O)[C@H](C[Se][Se]C[C@H](NC(=O)c2ccc(Br)cc2F)C(=O)OCC(=O)c2ccc(OC)cc2)NC(=O)c2ccc(Br)cc2F)cc1 | -30.7% (active) | 10.7% | -95.6% (active) | -38.1% (active) | -85.3% (active) | -63.8% (active) | -8.07% (active) | -89.5% (active) | -50.8% (active) | -74.5% (active)
Cc1cccc(NCc2cn(-c3ccc(C(=O)O)cc3)nc2-c2ccc(C(=O)O)cc2)n1 | 107% | 107% | 87.4% | 104% | 108% | 103% | 103% | 101% | 100% | 104%
CCOC(=O)c1c(C)oc2ncnc(N3CCN(C(=O)COc4ccc(C(C)(C)C)cc4)CC3)c12 | 79.8% | 90.2% | 93.5% | 85.4% | 89.5% | 59.3% | 34.8% | 42.9% | 75.5% | 85.4%
CNCCCNc1nc2ccccc2c2c(=O)c3cc(F)ccc3sc12 | 3.52% (active) | -39.7% (active) | 59.5% | 65% | 2.96% (active) | 39.6% | 73.7% | -1.88% (active) | -96.2% (active) | 50.1%
O=c1c2cc(C(F)(F)F)ccc2sc2c(NCCCNCCO)nc3ccccc3c12 | -67.2% (active) | -41.4% (active) | 56.9% | 23.2% | -60.6% (active) | 23% | 38.3% | 74.8% | -95.6% (active) | 55.5%
COc1cc2oc(-c3ccc(O)cc3)cc(=O)c2c(O)c1-c1c(OC)cc(O)c2c(=O)cc(-c3ccc(O)cc3)oc12 | 30.4% | 12.1% | -2.61% (active) | 17.8% | 19.2% | 72.3% | -49.5% (active) | -26.3% (active) | 18.2% | 18.3%
O=C(CSc1nc2ccccc2[nH]1)Nc1cccc(Cl)c1 | 109% | 112% | 81.6% | 91.4% | 104% | 99.3% | 104% | 87.6% | 99.6% | 106%
COc1cc(C)c(Cc2cnc(N)nc2N)cc1OC | 113% | 109% | 104% | 98.9% | 97.7% | 94.3% | 105% | 99.5% | 94.9% | 118%
C#Cc1cccc(NC(=O)c2ccc(NC(=O)C=C)cc2)c1 | 60.9% [8.25 µM] | 44% [8.25 µM] | 39.4% [8.25 µM] | 84.5% [8.25 µM] | 80.6% [8.25 µM] | 67.7% [8.25 µM] | 97.7% [8.25 µM] | 73.9% [8.25 µM] | 79.6% [8.25 µM] | 98.2% [8.25 µM]
Cc1ccc(-c2cnc3sc(C(=O)NCCc4ccccc4)c(C)n23)cc1 | 97.9% | 113% | 79.3% | 92.1% | 95% | 81.7% | 99.7% | 85.9% | 84.4% | 104%
S=C(c1cccs1)N1CCN(c2cccc(Cl)c2)CC1 | 88.7% | 89.8% | 100% | 102% | 93.7% | 89.5% | 92.1% | 88.1% | 109% | 104%
c1ccc2c(c1)Nc1ccncc1S2 | 99.7% | 90.5% | 86.3% | 107% | 102% | 91.2% | 93.3% | 96.8% | 85.8% | 128%
COc1nc2ccccc2cc1-c1nc2c(cnn2-c2ccc(Br)cc2)c(=O)[nH]1 | 24% | 8.03% (active) | -12.9% (active) | 21.5% | 15.7% | 13.6% | 5.23% (active) | 24.9% | 31.7% | 43.4%
CC(=O)O.CN1[CH-]N(Cc2ccc(C#N)cc2)c2ccccc21.[Ag+] | 102% | 94.7% | 94.7% | 109% | 97.4% | 91.1% | 41.7% | 112% | 91.8% | 95.3%
Brc1ccc2[nH]cc(-c3nc(-c4c[nH]c5ccncc45)cs3)c2c1 | -67.8% (active) | -63.2% (active) | 51.9% | -79.5% (active) | -83.9% (active) | -66.8% (active) | -44.1% (active) | -79.4% (active) | -97.4% (active) | -95.6% (active)
COc1cccc(-c2nc(-c3ccc(NC(=O)OC(C)C)cc3)[nH]c2-c2ccnc(Br)c2)c1 | 4.09% (active) | 18.3% | 23.6% | 40.3% | 32.7% | 17.5% | 21.9% | 9.86% (active) | 2.73% (active) | 37.7%
CC(C)C(=O)Nc1ccc(-c2nc(-c3cccc(OCCN4CCOCC4)c3)c(-c3ccnc(Br)c3)[nH]2)cc1 | 20.1% | 16.9% | -4.1% (active) | 51.4% | 25% | 40.7% | 45.8% | 33.5% | 27.7% | 43.9%
CCCCCCCCCCCCCCCCCCOc1ccccc1CCCOP(=O)(O)OCC[N+](C)(C)C | 51.3% | 12.7% | 83.3% | 33.7% | 39.4% | 0.281% (active) | 80.9% | 55.7% | 58.1% | 93.1%
COc1ccc(/C=C(/C#N)n2nnc3cccc(F)c32)cc1 | 13.2% | 1.29% (active) | -43.5% (active) | 24.6% | 14.3% | 27.1% | -7.21% (active) | 17.9% | 5.5% (active) | 48.1%
CN(C)CCN1CCN(c2ncccc2C2Nc3ccccc3-n3cccc32)CC1 (stereo not given) | 101% | 101% | 88.3% | 106% | 105% | 102% | 104% | 105% | 99.9% | 105%
Cn1cc(C(=O)c2nc(-c3cn(C)c4ccc(F)cc34)no2)c2cc(F)ccc21 | 93.4% | 95.5% | 87.4% | 104% | 98.1% | 80.3% | 94.2% | 88.4% | 97.4% | 110%
Cc1[nH]c(C(=O)Nc2ccc(C(=O)NCCN)cc2OC(C)C)c(Cl)c1Cl | 34.3% | 2.87% (active) | 78.4% | 52% | -21.4% (active) | 45% | 71.2% | 84% | -95.1% (active) | 70.9%
